Results: PubChem BioAssay (NCATS)
Results filed as inconclusive are left out. Activity calls are given as the source filed them. Calls come from the whole dose curve; as a rule, active = well fitted curve in the direction sought with a large enough effect; inconclusive = small, poorly fitted or top-dose-only effect, or another doubt; inactive = no such curve, though single readings can be large; an effect the other way counts as inactive or inconclusive.

target: Glucagon-like peptide 1 receptor (Homo sapiens) (UniProt P43220); experiment: qHTS of GLP-1 Receptor Agonists: LOPAC Validation (AID 624148); conditions: GLP-1R agonist cell assay; series mostly up to 46.1 µM; activation: at the top concentration;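 note: 0% is about no effect; higher luminescence signal means agonism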
Procedure, shortened: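 HEK293 cells stably co-expressing a cAMP-responsive luciferase reporter and a hypersensitive GLP-1R were plated 12 h at 37 °C and exposed to compounds for 4-6 hr at 37 °C, 5% CO2. Luminescence was read 12 min after adding detection reagent.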

Glucagon-like peptide 1 receptor (Homo sapiens), sequence (P43220 whole entry, looked up): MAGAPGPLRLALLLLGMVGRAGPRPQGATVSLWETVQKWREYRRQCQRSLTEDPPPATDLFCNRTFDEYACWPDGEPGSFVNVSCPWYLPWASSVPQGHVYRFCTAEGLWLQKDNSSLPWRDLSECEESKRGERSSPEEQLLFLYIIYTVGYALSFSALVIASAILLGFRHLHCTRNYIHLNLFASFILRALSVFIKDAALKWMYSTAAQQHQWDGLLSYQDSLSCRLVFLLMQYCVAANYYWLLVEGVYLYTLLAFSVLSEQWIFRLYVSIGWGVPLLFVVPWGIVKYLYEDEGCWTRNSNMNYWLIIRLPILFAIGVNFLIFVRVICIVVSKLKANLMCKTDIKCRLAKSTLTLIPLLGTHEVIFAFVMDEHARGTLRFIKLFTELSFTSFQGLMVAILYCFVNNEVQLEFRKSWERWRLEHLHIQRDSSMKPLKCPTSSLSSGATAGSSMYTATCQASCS

Row | SMILES | activation
1 | COC[C@H]1OC(=O)c2coc3c2[C@@]1(C)C1=C(C3=O)C2CCC(=O)[C@@]2(C)C[C@H]1OC(C)=O (some centres not stated) | 0.715% (inactive)
2 | CN1C[C@H](CNC(=O)OCc2ccccc2)C[C@@H]2c3cccc4c3c(cn4C)C[C@H]21 | 6.06% (inactive)
3 | c1ccc2c(c1)OCC(C1=NCCN1)O2 (configuration not stated) | 1.64% (inactive)
4 | CC(O)(CS(=O)(=O)c1ccc(F)cc1)C(=O)Nc1ccc(C#N)c(C(F)(F)F)c1 (configuration not stated) | -1.88% (inactive)

system: not listed separately; experiment: qHTS of Nrf2 Activators: LOPAC Validation (AID 624149); conditions: Nrf2/ARE reporter cell assay; series mostly up to 46.1 µM; activation: at the top concentration; note: 0% is about no effect
Procedure, shortened: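 Luciferase signal from ARE activation, read with Steady-Glo after 30 min at room temperature. Compounds were pin-transferred onto AREc32_Fluc cells (1000/well, OPTI-MEM/5% FBS, seeded overnight) and left 24 hr at 37 deg C.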

Row | SMILES | activation
5 | CNCC(O)c1ccc(O)cc1 (configuration not stated) | -1.83% (inactive)
6 | CC(CCc1ccccc1)NC(C)C(O)c1ccc(O)cc1 (configuration not stated) | -1.19% (inactive)
7 | COC[C@H]1OC(=O)c2coc3c2[C@@]1(C)C1=C(C3=O)C2CCC(=O)[C@@]2(C)C[C@H]1OC(C)=O (some centres not stated) | 6.51% (inactive)
8 | CN1C[C@H](CNC(=O)OCc2ccccc2)C[C@@H]2c3cccc4c3c(cn4C)C[C@H]21 | 6.6% (inactive)
9 | CC(O)(CS(=O)(=O)c1ccc(F)cc1)C(=O)Nc1ccc(C#N)c(C(F)(F)F)c1 (configuration not stated) | -1.94% (inactive)

system: not listed separately; experiment: HTS Assay for Allosteric Antagonists of the Human D2 Dopamine Receptor: Hit Validation in HTRF (AID 624455); conditions: Cells stably expressing D1 dopamine receptor, inhibition mode; series mostly up to 46.1 µM; activity, negative = inhibition: at the top concentration;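 note: stable D1 dopamine receptor cell line scored for blocking the D1 response; % is set by controls: 0 for no effect and ±100 for the full control effect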
Procedure, shortened: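 Inhibition of the D1-mediated response was measured by HTRF. Cells used were a line stably expressing the D1 dopamine receptor.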

Row | SMILES | activity, negative = inhibition
10 | CNCC(O)c1ccc(O)cc1 (configuration not stated) | -12.5% (inactive)
11 | CC(CCc1ccccc1)NC(C)C(O)c1ccc(O)cc1 (configuration not stated) | 5.83% (inactive)
12 | COC[C@H]1OC(=O)c2coc3c2[C@@]1(C)C1=C(C3=O)C2CCC(=O)[C@@]2(C)C[C@H]1OC(C)=O (some centres not stated) | -6.42% (inactive)
13 | CN1C[C@H](CNC(=O)OCc2ccccc2)C[C@@H]2c3cccc4c3c(cn4C)C[C@H]21 | -5.39% (inactive)
14 | c1ccc2c(c1)OCC(C1=NCCN1)O2 (configuration not stated) | -11.9% (inactive)
15 | CC(O)(CS(=O)(=O)c1ccc(F)cc1)C(=O)Nc1ccc(C#N)c(C(F)(F)F)c1 (configuration not stated) | 1.14% (inactive)
16 | CC[N+](C)(C)c1cccc(O)c1 | 35.7% (inactive)

system: not listed separately; experiment: Cytotoxicity counterscreen for NFkB agonists and antagonists (AID 624476); conditions: NFkB reporter cell line viability counterscreen; series mostly up to 46.1 µM; activity change, negative = cytotoxicity: at the top concentration;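 note: cells exposed to compound for 48 hours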; note: potency is the fitted concentration of half-maximal effect; for activity change, negative = cytotoxicity: % is set by controls: 0 for no effect and ±100 for the full control effect

Row | SMILES | activity change, negative = cytotoxicity | Potency
17 | COc1cc([C@@H]2c3cc4c(cc3[C@H](O)[C@H]3COC(=O)[C@H]23)OCO4)cc(OC)c1OC | 27.9% (inactive) | 
18 | CN(C)CCN(C)CCc1ccc(Cl)c(Cl)c1 | 0.752% (inactive) | 
19 | COC1(CS(=O)c2ccccc2)CCN(CCc2c[nH]c3ccc(F)cc23)CC1 (configuration not stated) | -4.44% (inactive) | 
20 | Cn1cc(C2=C(c3cn(C4CCN(Cc5ccccn5)CC4)c4ccccc34)C(=O)NC2=O)c2ccccc21 | -1.1% (inactive) | 
21 | Cc1sc2c(c1C)C(c1ccc(Cl)cc1)=N[C@@H](CC(=O)OC(C)(C)C)c1nnc(C)n1-2 | -26.9% (inactive) | 
22 | CNC(=O)c1ccc(N2C(=S)N(c3ccc(C#N)c(C(F)(F)F)c3)C(=O)C23CCC3)cc1F | -6.66% (inactive) | 
23 | CC1=C2C[C@@H]3[C@@H](CC=C4C[C@@H](O)CC[C@@]43C)[C@@H]2CC[C@]12O[C@H]1C[C@H](C)CN[C@H]1[C@H]2C | -0.7% (inactive) | 
24 | O=C(O)C(=O)c1cn(Cc2ccccc2)c2ccc(-c3ccc(OC(F)(F)F)cc3)cc12 |  | 18.7 µM (active)
25 | COc1ccc(C(=O)c2c(C)n(CCN3CCOCC3)c3ccccc23)cc1 | -1.5% (inactive) | 
26 | CCCCC/C=C\C/C=C\C/C=C\C/C=C\CCCC(=O)NC1CC1 | -8.55% (inactive) | 
27 | C[C@@H]1[C@@H](CC(C[C@H]2O[C@@H]3O[C@]4(C)CC[C@@H]5[C@H](C)CC[C@@H]([C@H]2C)[C@@]35OO4)C[S+](=O)([O-])c2ccc(COC(=O)N(C)C)cc2)O[C@@H]2O[C@]3(C)CC[C@H]4[C@H](C)CC[C@@H]1[C@@]24OO3 (some centres not stated) | -20.7% (inactive) | 
28 | CC(O)(CS(=O)(=O)c1ccc(F)cc1)C(=O)Nc1ccc(C#N)c(C(F)(F)F)c1 (configuration not stated) | -8.49% (inactive) | 
29 | Cc1cc2c(C(C)C)c(O)c(O)c(C=O)c2c(O)c1-c1c(C)cc2c(C(C)C)c(O)c(O)c(C=O)c2c1O |  | 4.69 µM (active)
30 | C[C@@H]1[C@@H](C(=O)C[C@H]2O[C@@H]3O[C@]4(C)CC[C@@H]5[C@H](C)CC[C@@H]([C@H]2C)[C@@]35OO4)O[C@@H]2O[C@]3(C)CC[C@H]4[C@H](C)CC[C@@H]1[C@@]24OO3 | -18.5% (inactive) | 
31 | Cn1c(CCCC(=O)O)nc2cc(N(CCCl)CCCl)ccc21 | 22% (inactive) | 
32 | CNC(=O)N1N=C(c2ccc(N)cc2)c2cc3c(cc2CC1C)OCO3 (configuration not stated) | -20.6% (inactive) | 
